{"source": "the supplement of paper PMC10338343", "note": "± gives the standard deviation.", "data": [{"system": "EfPiwi piRISC loaded with piRNA #1 (26 nt)", "test": "pre-steady-state target cleavage rate (min^-1); auxiliary factor: 500 nM Ephydatia muelleri Gtsf1; guide: piRNA #1 5'p-UGAGGUAGUAGGUUGUAUAGUAUCCA; MIWI and MILI are mouse PIWI proteins and EfPiwi is from a freshwater sponge; tags in brackets are library labels; higher = faster piRNA-guided slicing of the target", "experimental": "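Cleave-'n-Seq: a library of target RNAs (target site in constant flanks) at […] was incubated with 1 nM active freshwater sponge Ephydatia fluviatilis Piwi piRISC (synthetic 5'-monophosphorylated piRNA guide) with or without 500 nM EmGtsf1 at 33 °C for 1 min to 16 h. Uncleaved targets were sequenced and the pooled three trials fitted to a burst-and-steady-state model to give the pre-steady-state cleavage rate (min^-1). Sequence is the target site only. Fits with R² ≤ 0 are excluded.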", "values": [{"sequence": "GGAGACCAUACUAUACAGCCUACUACCUCA", "pre-steady-state target cleavage rate": "0.16 ± 0.053"}, {"sequence": "GGAGUGGUUACUAUACAAGCUACUACCUCA", "pre-steady-state target cleavage rate": "0.00582 ± 0.0018"}, {"sequence": "GGAGUGGAUACUAUACAACCUACUACCUGA", "pre-steady-state target cleavage rate": "0.0069 ± 0.0028"}, {"sequence": "GGAGAGGAUACUAUACAACCUUGAACCUCA", "pre-steady-state target cleavage rate": "0.00408 ± 0.004"}, {"sequence": "GGAGACGAUACUAAUCAACCUACUACCUCA", "pre-steady-state target cleavage rate": "0.0059 ± 0.0033"}, {"sequence": "GGAGUGGAUACUAAUACAACCUACUACCUCA", "pre-steady-state target cleavage rate": "0.08 ± 0.032"}, {"sequence": "GGAGACCAUAGUUUACAACCUACUACCUCA", "pre-steady-state target cleavage rate": "0.0227 ± 0.0096"}, {"sequence": "GGAGACCAUACAAAACAACCUACUACCUCA", "pre-steady-state target cleavage rate": "0.00423 ± 0.0037"}, {"sequence": "GGAGACCAUACUAUACAACCUACUACCUCU [g2:g23:cont:t1U]", "pre-steady-state target cleavage rate": "1.45 ± 0.55"}, {"sequence": "GGAGACGAUACUAUAGAACCUACUUCCUCA", "pre-steady-state target cleavage rate": "0.00251 ± 0.0022"}, {"sequence": "GGAGACCAUACUAUACAACCUACUAGCUCA", "pre-steady-state target cleavage rate": "0.00491 ± 0.0023"}, {"sequence": "GGAGUGGAUACUAUACAUCGUACUACCUCA", "pre-steady-state target cleavage rate": "0.0051 ± 0.0023"}, {"sequence": "GGAGACCUUACUAUACAACCUACUACCUCU [g2:g22:cont:t1U]", "pre-steady-state target cleavage rate": "1.04 ± 0.39"}, {"sequence": "GGAGUGGAUUCUAUACAACCUACUACCUCA", "pre-steady-state target cleavage rate": "0.00893 ± 0.0047"}, {"sequence": "GGAGACGAUACUUAUACAACCUACUACCUCA", "pre-steady-state target cleavage rate": "0.0473 ± 0.017"}, {"sequence": "GGAGACCAUACUAUACAAACUACUACCUCA", "pre-steady-state target cleavage rate": "0.00853 ± 0.0037"}, {"sequence": "GGAGAGGAUACUAUACAAGCUACUACCUGA", "pre-steady-state target cleavage rate": "0.00442 ± 0.0019"}, {"sequence": "GGAGAGGAUACUAUACAAGCUACUACCACA", "pre-steady-state target cleavage rate": "0.00317 ± 0.0019"}, {"sequence": "GGAGACGAUACUAUACAACCAUACUACCUCA", "pre-steady-state target cleavage rate": "0.00938 ± 0.0047"}, {"sequence": "GGAGACCUAUCUAUACAACCUACUACCAGA", "pre-steady-state target cleavage rate": "0.00327 ± 0.0026"}, {"sequence": "GGAGACGAUACUAUACUACCUACUAGCUCA", "pre-steady-state target cleavage rate": "0.00251 ± 0.0018"}, {"sequence": "GGAGUGGAUACCAUACAACCUACUACCUCA", "pre-steady-state target cleavage rate": "0.157 ± 0.051"}, {"sequence": "GGAGACCAUACUAUACAACCUACUACGCUCA", "pre-steady-state target cleavage rate": "0.00458 ± 0.0028"}, {"sequence": "GGAGACCAUACUAUACAUCCUACUAGCUCA", "pre-steady-state target cleavage rate": "0.00265 ± 0.0024"}, {"sequence": "GGAGACCAUACUAGUACAACCUACUACCUCA", "pre-steady-state target cleavage rate": "0.00796 ± 0.0044"}, {"sequence": "GGAGACCAUACUAUACAUCCUACUACCUGA", "pre-steady-state target cleavage rate": "0.00312 ± 0.0018"}, {"sequence": "GGAGUGGAUACUAUACAACCUACUACCAGA", "pre-steady-state target cleavage rate": "0.00419 ± 0.0019"}, {"sequence": "GGAGUGGAUACUAUACAACCUACUAGGAGA [g6:g26:cont:t1A]", "pre-steady-state target cleavage rate": "0.00291 ± 0.0023"}, {"sequence": "GGAGUGGAUACUAUACACCUACUACCUCA", "pre-steady-state target cleavage rate": "0.157 ± 0.056"}, {"sequence": "GGAGAGGAAACUAAACAACCUACUACCUCA", "pre-steady-state target cleavage rate": "0.00466 ± 0.0036"}, {"sequence": "GGAGACGAUACUAUACAACGUACUACCUGA", "pre-steady-state target cleavage rate": "0.0041 ± 0.0012"}, {"sequence": "GGAGUGGAUAGUAUACUACCUACUACCUCA", "pre-steady-state target cleavage rate": "0.00287 ± 0.0021"}, {"sequence": "GGAGACGAUAUUAUACAACCUACUACCUCA", "pre-steady-state target cleavage rate": "0.00616 ± 0.0034"}, {"sequence": "GGAGACGAUACUAUACAACCUACUAGCACA", "pre-steady-state target cleavage rate": "0.00326 ± 0.0016"}, {"sequence": "GGAGACCUAACUAUACAACCUACUACCUGA", "pre-steady-state target cleavage rate": "0.00393 ± 0.002"}, {"sequence": "GGAGACCUAUGAUAUCAACCUACUACCAUCA", "pre-steady-state target cleavage rate": "< 0.0001"}, {"sequence": "GGAGACGAUUGAAUACAACCUACUACCUCA", "pre-steady-state target cleavage rate": "0.00528 ± 0.0043"}, {"sequence": "GGAGUGGAUACUAUACAACCUACUAACCUCA", "pre-steady-state target cleavage rate": "0.00634 ± 0.0027"}, {"sequence": "GGAGAGGAUACAUUACAACCUACUACCUCA", "pre-steady-state target cleavage rate": "0.007 ± 0.0035"}, {"sequence": "GGAGACCUAACUAUACAACCUCCUACCUCA", "pre-steady-state target cleavage rate": "0.00446 ± 0.0029"}]}]}
